Measured values taken from the supplement of paper PMC10849652.
Targets with a hit are over-represented here; the source holds about 7,900 in all. About 0.6% of all pairs of compound and target were hits.

Each target was assayed with CCn1cc(-c2ccnc3[nH]c(-c4cccc(CN(C)C)c4)cc23)c(-c2ccc(NC(=O)N(C)C)cc2)n1 (assay: log2 fold change, soluble protein after heating vs DMSO (PISA); higher = thermal stabilisation; K562 cells, 10 uM, 30 min; active = over 0.2 and 3.5 SD of the protein, either way, in both replicates (recomputed)).
Summary of the method: (§1)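 K562 cells at 2×10^6 cells/mL were given 10 μM compound for 30 min. Aliquots then went through 3 min of heating across 48°C-58°C, were pooled, and were extracted in PBS with 0.5% NP-40 at 4°C, and the supernatant after 21,000xg for 90 min was quantified by TMTpro 16plex LC-MS/MS with channel sums equalised. Thermal stability relative to control samples, from duplicates, is given as log2 fold change.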

MTHFD1, A0A384N5Y3, sequence (A0A384N5Y3 whole entry, looked up): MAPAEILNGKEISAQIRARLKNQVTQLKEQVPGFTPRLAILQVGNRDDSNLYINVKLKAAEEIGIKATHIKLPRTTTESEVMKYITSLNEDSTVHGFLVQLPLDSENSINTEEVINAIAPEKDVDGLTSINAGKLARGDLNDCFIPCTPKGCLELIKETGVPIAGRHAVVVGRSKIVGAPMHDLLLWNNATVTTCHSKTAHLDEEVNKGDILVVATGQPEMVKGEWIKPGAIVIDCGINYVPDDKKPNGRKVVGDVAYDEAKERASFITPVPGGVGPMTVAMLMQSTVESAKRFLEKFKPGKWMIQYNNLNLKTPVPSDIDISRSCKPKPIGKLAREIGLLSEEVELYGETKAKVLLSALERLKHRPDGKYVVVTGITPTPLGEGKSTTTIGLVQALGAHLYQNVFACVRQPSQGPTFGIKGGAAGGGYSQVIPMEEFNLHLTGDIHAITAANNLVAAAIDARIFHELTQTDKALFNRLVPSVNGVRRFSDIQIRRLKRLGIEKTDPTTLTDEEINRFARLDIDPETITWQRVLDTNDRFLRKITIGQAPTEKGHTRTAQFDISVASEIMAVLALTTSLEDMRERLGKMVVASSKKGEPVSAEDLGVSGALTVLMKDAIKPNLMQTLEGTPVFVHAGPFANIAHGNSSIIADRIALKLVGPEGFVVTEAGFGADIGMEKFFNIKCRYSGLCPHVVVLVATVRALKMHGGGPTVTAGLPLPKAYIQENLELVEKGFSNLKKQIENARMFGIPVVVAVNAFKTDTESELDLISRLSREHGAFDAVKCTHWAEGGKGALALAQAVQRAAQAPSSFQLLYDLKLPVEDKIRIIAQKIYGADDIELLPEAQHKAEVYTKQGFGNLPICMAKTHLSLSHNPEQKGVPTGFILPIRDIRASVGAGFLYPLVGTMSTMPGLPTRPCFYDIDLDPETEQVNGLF
UniProt Q9Y2X3, sequence (Q9Y2X3 whole entry, looked up): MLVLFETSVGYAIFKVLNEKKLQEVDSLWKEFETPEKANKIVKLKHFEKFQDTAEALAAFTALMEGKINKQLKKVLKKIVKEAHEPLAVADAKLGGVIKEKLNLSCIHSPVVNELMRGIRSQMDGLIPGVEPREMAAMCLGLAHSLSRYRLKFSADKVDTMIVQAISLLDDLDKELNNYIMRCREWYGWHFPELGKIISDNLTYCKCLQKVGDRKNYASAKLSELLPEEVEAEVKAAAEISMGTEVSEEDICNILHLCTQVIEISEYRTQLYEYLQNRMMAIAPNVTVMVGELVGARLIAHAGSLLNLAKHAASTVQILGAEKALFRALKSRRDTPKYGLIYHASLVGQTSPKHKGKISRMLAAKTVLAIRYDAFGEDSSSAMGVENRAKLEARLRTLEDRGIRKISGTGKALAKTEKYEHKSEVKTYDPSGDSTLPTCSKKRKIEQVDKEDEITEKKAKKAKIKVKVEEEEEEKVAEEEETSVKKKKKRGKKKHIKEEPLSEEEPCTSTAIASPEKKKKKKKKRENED
UniProt Q15746, sequence (Q15746 whole entry, looked up): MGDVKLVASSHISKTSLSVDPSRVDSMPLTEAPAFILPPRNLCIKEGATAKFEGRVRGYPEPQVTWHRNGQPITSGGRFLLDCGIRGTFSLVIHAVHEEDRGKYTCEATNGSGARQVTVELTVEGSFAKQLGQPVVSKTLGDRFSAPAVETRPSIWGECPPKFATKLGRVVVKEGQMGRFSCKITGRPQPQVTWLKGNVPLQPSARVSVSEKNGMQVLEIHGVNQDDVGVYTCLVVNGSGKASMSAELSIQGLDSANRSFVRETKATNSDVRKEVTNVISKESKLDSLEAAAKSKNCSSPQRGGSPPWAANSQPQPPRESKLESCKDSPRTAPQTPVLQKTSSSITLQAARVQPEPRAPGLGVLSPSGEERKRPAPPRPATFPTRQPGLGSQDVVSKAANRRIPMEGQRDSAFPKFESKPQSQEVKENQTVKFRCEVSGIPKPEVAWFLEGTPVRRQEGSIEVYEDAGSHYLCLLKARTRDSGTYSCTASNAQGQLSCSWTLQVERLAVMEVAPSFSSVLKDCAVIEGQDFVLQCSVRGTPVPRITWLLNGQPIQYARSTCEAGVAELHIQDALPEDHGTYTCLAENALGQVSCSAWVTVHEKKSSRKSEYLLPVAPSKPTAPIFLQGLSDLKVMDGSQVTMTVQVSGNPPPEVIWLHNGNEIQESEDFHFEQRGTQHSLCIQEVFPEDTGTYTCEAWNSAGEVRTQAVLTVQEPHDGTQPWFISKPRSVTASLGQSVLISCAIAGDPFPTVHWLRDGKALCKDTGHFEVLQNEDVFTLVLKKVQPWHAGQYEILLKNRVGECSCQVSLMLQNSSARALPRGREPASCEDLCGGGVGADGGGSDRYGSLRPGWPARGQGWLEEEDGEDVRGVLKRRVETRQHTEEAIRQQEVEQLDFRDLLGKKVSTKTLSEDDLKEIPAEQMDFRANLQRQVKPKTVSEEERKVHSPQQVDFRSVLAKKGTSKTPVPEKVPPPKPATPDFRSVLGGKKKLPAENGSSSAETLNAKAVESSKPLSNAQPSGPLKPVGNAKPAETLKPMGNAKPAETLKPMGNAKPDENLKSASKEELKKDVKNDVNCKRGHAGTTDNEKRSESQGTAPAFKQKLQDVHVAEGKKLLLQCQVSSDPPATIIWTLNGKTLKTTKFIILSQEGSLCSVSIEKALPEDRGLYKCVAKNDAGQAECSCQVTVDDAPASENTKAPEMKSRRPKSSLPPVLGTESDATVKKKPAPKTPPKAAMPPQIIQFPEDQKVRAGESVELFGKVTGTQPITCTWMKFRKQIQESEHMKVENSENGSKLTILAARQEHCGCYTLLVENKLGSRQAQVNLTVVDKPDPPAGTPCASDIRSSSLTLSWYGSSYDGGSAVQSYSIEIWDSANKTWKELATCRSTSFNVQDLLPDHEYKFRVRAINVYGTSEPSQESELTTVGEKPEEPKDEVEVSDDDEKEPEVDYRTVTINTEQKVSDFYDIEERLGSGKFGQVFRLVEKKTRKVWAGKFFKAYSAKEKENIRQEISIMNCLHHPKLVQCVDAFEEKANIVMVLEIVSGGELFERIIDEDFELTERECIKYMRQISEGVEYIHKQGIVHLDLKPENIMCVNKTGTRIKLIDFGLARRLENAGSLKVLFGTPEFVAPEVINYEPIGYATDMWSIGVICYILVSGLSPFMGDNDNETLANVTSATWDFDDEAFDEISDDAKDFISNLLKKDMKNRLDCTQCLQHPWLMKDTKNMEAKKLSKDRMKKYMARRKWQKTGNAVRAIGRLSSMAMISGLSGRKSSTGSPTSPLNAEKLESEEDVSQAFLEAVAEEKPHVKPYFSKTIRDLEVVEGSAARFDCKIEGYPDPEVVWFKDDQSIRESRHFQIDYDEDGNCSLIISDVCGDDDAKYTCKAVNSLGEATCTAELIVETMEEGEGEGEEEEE
UniProt Q9Y6R0, sequence (Q9Y6R0 whole entry, looked up): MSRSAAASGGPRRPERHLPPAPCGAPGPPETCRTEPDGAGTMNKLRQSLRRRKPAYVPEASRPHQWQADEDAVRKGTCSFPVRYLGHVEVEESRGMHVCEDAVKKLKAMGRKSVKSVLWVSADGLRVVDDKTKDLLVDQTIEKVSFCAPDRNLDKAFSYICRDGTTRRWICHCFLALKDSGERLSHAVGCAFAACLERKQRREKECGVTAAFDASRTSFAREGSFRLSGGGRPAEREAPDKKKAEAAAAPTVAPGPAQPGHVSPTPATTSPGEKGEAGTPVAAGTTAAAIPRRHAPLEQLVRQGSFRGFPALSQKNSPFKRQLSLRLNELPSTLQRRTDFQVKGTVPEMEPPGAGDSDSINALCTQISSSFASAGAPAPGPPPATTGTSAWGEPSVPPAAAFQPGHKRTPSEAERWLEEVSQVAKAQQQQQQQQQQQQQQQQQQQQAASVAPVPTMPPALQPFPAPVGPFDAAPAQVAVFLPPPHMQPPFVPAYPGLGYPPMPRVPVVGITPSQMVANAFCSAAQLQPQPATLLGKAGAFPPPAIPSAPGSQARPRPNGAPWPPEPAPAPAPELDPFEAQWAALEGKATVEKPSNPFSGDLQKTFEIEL
UniProt Q6VY07, sequence (Q6VY07 whole entry, looked up): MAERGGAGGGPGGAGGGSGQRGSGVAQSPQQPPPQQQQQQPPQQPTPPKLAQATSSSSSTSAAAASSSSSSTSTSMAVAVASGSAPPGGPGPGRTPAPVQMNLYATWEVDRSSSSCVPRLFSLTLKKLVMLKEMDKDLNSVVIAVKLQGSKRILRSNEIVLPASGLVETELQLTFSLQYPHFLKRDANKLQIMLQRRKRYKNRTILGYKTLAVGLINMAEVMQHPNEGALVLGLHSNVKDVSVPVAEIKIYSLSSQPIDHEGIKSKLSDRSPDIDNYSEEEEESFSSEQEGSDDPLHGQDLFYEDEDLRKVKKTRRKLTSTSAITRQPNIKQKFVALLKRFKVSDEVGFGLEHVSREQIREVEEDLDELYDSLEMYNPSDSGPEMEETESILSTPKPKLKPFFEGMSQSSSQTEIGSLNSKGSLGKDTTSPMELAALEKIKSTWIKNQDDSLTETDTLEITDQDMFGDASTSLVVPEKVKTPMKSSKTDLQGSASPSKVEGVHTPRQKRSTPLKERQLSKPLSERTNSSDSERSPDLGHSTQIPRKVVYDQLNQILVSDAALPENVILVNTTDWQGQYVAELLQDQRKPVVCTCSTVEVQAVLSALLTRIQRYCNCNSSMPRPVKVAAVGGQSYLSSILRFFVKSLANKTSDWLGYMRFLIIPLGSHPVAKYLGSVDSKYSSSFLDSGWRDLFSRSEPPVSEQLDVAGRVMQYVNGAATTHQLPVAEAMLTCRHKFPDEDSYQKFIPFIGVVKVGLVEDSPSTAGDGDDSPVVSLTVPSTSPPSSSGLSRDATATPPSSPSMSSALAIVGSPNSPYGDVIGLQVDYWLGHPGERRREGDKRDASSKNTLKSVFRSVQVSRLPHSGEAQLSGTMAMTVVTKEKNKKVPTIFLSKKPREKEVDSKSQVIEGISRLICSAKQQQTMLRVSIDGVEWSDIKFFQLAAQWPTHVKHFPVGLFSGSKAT
UniProt Q69YL0, sequence (Q69YL0 whole entry, looked up): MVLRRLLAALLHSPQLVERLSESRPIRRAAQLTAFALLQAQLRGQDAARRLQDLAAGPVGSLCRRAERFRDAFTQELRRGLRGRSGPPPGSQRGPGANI

log2 fold change, inactive:
NFYB (UniProt P25208) -0.055
NME7 (UniProt Q9Y5B8) -0.044
NPM3 (UniProt O75607) 0.014
MTFR1L (UniProt Q9H019) -0.186
NA, A0A2R8Y3M9 -0.015
NME2P1 (UniProt O60361) 0.198
MON1A (UniProt Q86VX9) 0.003
NCOA7 (UniProt Q8NI08) -0.004
NUMBL (UniProt Q9Y6R0) 0.007
NDFIP1 (UniProt Q9BT67) 0.224
PACS1 (UniProt Q6VY07) -0.006
NPC1 (UniProt O15118) 0.005
MRPS16 (UniProt Q9Y3D3) -0.116
NOP58 (UniProt Q9Y2X3) 0.192
MYLK (UniProt Q15746) 0.042
MLX (UniProt Q9UH92) 0
NUDT7 (UniProt P0C024) -0.055
OPHN1 (UniProt O60890) -0.143
MTHFD1, A0A384N5Y3 -0.113
NECTIN2 isoform 2 (UniProt Q92692) -0.104
MRPL46 (UniProt Q9H2W6) -0.04
MRPS33 (UniProt Q9Y291) -0.011
NCBP2AS2 (UniProt Q69YL0) 0.026
NCOA5 (UniProt Q9HCD5) 0.038
MRPS26 (UniProt Q9BYN8) -0.023
MRFAP1 (UniProt Q9Y605) 0.022
ORC5 (UniProt O43913) -0.103
NEK3 (UniProt P51956) -0.125

These targets were tested with CN(C)CC(=O)Nc1ccc2[nH]c(=O)c3ccccc3c2c1 in the same assay as above.
Summary of the method: as §1

log2 fold change, inactive:
NFYB (UniProt P25208) -0.011
NME7 (UniProt Q9Y5B8) -0.045
MPHOSPH8 isoform 2 (UniProt Q99549) -0.093
NPM3 (UniProt O75607) -0.011
MTFR1L (UniProt Q9H019) 0.08
NME2P1 (UniProt O60361) -0.021
NCOA7 (UniProt Q8NI08) -0.002
NCK1 (UniProt P16333) 0.044
PAFAH2 (UniProt Q99487) 0.005
NAT14 (UniProt Q8WUY8) 0.077
NUMBL (UniProt Q9Y6R0) -0.023
NDFIP1 (UniProt Q9BT67) 0.152
NA isoform 3 (UniProt Q4G0T1) -0.019
PACS1 (UniProt Q6VY07) 0.006
NPC1 (UniProt O15118) -0.029
MRPS21 (UniProt P82921) 0.058
MRPS16 (UniProt Q9Y3D3) 0.046
NOP58 (UniProt Q9Y2X3) 0.052
MYLK (UniProt Q15746) 0.184
OSBPL3 (UniProt Q9H4L5) 0
MTHFD1, A0A384N5Y3 0.045
NAA11 (UniProt Q9BSU3) -0.114
NECTIN2 isoform 2 (UniProt Q92692) -0.063
MRPL46 (UniProt Q9H2W6) 0.014
MRPS33 (UniProt Q9Y291) -0.01
MT-ND1 (UniProt P03886) 0.253
NCBP2AS2 (UniProt Q69YL0) -0.072
MRPS26 (UniProt Q9BYN8) 0.003
MRFAP1 (UniProt Q9Y605) 0.242
ORC5 (UniProt O43913) 0.105
NEK3 (UniProt P51956) 0.014

Each target was assayed with CN(CCOC1=CC=C(C=C1)C[C@H]2C(=O)NC(=O)S2)C3=CC=CC=N3 (racemic) [rosiglitazone] in the same assay as above.
Summary of the method: as §1

log2 fold change, inactive:
NFYB (UniProt P25208) -0.054
NME7 (UniProt Q9Y5B8) 0.104
NPM3 (UniProt O75607) -0.122
MTFR1L (UniProt Q9H019) -0.019
NA, A0A2R8Y3M9 0.117
NME2P1 (UniProt O60361) 0.166
MON1A (UniProt Q86VX9) 0.134
NCOA7 (UniProt Q8NI08) 0.099
NCK1 (UniProt P16333) 0.223
PAFAH2 (UniProt Q99487) 0.082
NAT14 (UniProt Q8WUY8) 0.095
NUMBL (UniProt Q9Y6R0) -0.051
NDFIP1 (UniProt Q9BT67) 0.108
NA isoform 3 (UniProt Q4G0T1) 0.008
PACS1 (UniProt Q6VY07) 0.039
NPC1 (UniProt O15118) -0.018
MRPS21 (UniProt P82921) 0.165
MRPS16 (UniProt Q9Y3D3) -0.071
NOP58 (UniProt Q9Y2X3) -0.052
MYLK (UniProt Q15746) 0.202
MLX (UniProt Q9UH92) 0.052
NUDT7 (UniProt P0C024) 0.038
OPHN1 (UniProt O60890) 0.121
MTHFD1, A0A384N5Y3 0.023
NAA11 (UniProt Q9BSU3) -0.053
MYSM1 (UniProt Q5VVJ2) 0.157
NECTIN2 isoform 2 (UniProt Q92692) -0.151
MRPL46 (UniProt Q9H2W6) -0.017
MRPS33 (UniProt Q9Y291) -0.007
MT-ND1 (UniProt P03886) -0.071
NCBP2AS2 (UniProt Q69YL0) -0.063
MRPS26 (UniProt Q9BYN8) 0.053
MRFAP1 (UniProt Q9Y605) 0.048
ORC5 (UniProt O43913) 0.084
